# Screening data from PubChem.
# CYP2C9 inhib – blocks human cytochrome P450 2C9; P11712; CYP2C9 Supersomes, luciferin-H conversion, luminescence; inhibition, % at 5 µM; actives 20% (n = 96,000);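 active = blocking of liver enzyme CYP2C9 beyond about 50% at 5 µM, limit read from the data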
# Target sequence (P11712 whole entry, looked up): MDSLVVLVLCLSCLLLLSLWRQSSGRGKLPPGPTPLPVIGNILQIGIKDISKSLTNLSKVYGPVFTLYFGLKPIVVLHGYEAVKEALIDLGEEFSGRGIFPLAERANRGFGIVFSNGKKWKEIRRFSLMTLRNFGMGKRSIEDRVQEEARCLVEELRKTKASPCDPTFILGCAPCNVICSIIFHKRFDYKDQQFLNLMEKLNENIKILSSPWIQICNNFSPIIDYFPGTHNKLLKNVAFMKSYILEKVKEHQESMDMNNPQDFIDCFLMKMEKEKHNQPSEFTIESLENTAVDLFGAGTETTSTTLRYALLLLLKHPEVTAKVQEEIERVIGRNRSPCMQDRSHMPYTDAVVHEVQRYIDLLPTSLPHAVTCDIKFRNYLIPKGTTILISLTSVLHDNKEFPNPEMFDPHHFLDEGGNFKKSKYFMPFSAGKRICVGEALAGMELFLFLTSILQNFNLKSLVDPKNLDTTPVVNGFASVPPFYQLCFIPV
# CYP2C19 activ – activators of human cytochrome P450 2C19; P33261; recombinant CYP2C19, luciferin-H EGE luminescence; stronger effect = higher value; 0 = fully inhibited enzyme, 1 = untreated enzyme; activation factor at 5 µM; 96,000 tested, under 10 active; AID 1025;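 active = activation factor of at least 2 at 5 µM in the primary screen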;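 also: 0 = wells with 2.5 mM tranylcypromine and 1 = vehicle-only wells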
# CYP2C19 inh – inhibitors of human CYP2C19; AID 778; inhibition, % at 5 µM; actives 21% (n = 96,000); P33261; CYP2C19 Supersomes, luciferin-H EGE luminescence, 30 min;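 active = CYP2C19 inhibition above a set limit at 5 µM in the primary screen, cut at about 50% in these data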;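 also: plate controls were negative control wells for no effect and 2.5 mM tranylcypromine positive control for full effect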
# PLK1 PBD inh – blocks phosphopeptide binding to human Plk1 polo box domain; P53350; inhibition, %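 (tested at about 20 µM)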; Plk1 PBD phosphopeptide binding, fluorescence polarization; AID 693; actives 0.13% (n = 97,000); in the data active = inhibition above about 34%, passing the limit was not always enough
# PLK1 inh – PLK1 (human) kinase inhibition; P53350; recombinant PLK1 kinase, TR-FRET peptide phosphorylation; inhibition, % at 10 µM; actives 0.53% (n = 97,000); AID 619;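 active = inhibition of 50% or more in the single-concentration screen; inactive = inhibition below 50%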;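 also: 0% = DMSO max control and 100% = H-89 dihydrochloride min control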
# CYP2C9 activ – activators of human CYP2C9; P11712; recombinant CYP2C9, luciferin-H conversion, luminescence; stronger effect = higher value; factor 1 = untreated enzyme, 0 = blocked; activation factor at 5 µM; actives 1.4% (n = 96,000);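 active = activation factor of 2 or more for CYP2C9 at a 5 µM dose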;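 also: 0 = sulfaphenazole-blocked wells and 1 = vehicle-only wells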
# * marks the source's active call; other numbers are inactive results; / = no result given. Compounds with a hit are over-represented: about 28% of the library has one in this group of screens.
SMILES,CYP2C9 inhib,CYP2C19 activ,CYP2C19 inh,PLK1 PBD inh,PLK1 inh,CYP2C9 activ
C=CCn1c(SCc2ccccc2C#N)nnc1-c1ccccc1O,9,0,98*,10,-11,0.9
COc1ccc(S(=O)(=O)N2CCC(C(=O)NC3CC3)CC2)cc1Cl,-34,0.2,78*,15,-13,1.3
CCc1ccc(NC(=O)CSc2nnc(Cc3cccn3C)n2-c2ccc(OC)cc2)cc1,85*,0.5,52*,26,-12,0.1
CC(C)CN(C(=O)c1ccc(=O)n(C)n1)c1nc2ccccc2s1,84*,0.1,90*,3,-6,0.2
CCCc1cc2c(=O)c(-c3ccc4c(c3)OCCO4)coc2cc1OC(=O)c1ccco1,-15,0.8,16,27,-12,1.2
CCN(CC)c1ccc(NC(=O)c2cc(Cl)ccc2OC)cc1,-192,0.8,24,-9,-2,2.9*
CCN1C(=O)c2cccc3c(S(=O)(=O)NCc4cccnc4)ccc1c23,20,1,2,-7,-14,0.8
CC(C)n1nc(C(=O)Nc2nc3ccc(S(C)(=O)=O)cc3s2)c2ccccc2c1=O,21,1,-3,/,/,0.8
Cc1cccc(NC(=O)CN(C)S(=O)(=O)c2ccc(Cl)cc2)n1,-25,0.7,33,/,/,1.3
COCC(C)NC(C(=O)Nc1ccc(C)c(Cl)c1)c1ccccc1 (centres undefined),86*,0.1,86*,-19,5,0.1
O=S(=O)(c1cccs1)N1CCCc2ccccc21,-113,0.2,85*,-4,-9,2.1*
OC(c1ccc(Cl)cc1)c1nnc(-c2ccccc2)o1 (centres undefined),88*,0,100*,2,-7,0.1
CCCCOC(=O)Nc1cc(C(=O)OC)ccc1C(=O)OC,23,0.8,15,/,/,0.8
C=CCNC(=O)c1cc(-c2ccc(Br)cc2)on1,-2,1.1,-14,-18,-17,1
CCOC(=O)c1ccc(S(=O)(=O)N2CCN(S(=O)(=O)CC)CC2)cc1,3,0.7,26,-3,-9,1
Cc1ccc(S(=O)(=O)N2CCN(S(=O)(=O)c3ccccc3)C2c2ccc(N(C)C)cc2)cc1 (centres undefined),88*,0.1,94*,-17,-15,0.1
Cc1c(C(=O)Oc2cccc3ccccc23)cnn1-c1ccccc1,40,0.3,67*,-26,-10,0.6
COc1ccccc1N(CC(=O)NC(C)(C)C)C(=O)Cn1nnc(-c2ccc(C)o2)n1,22,0.8,18,-4,-17,0.8
O=C(NCCc1cn2ccccc2n1)C1CCCCC1,14,0.7,27,-7,-1,0.9
O=C(NC1(C(F)(F)F)NC(=O)N(c2ccc(F)c(Cl)c2)C1=O)c1ccncc1 (centres undefined),98*,0.2,82*,-4,-11,0
Cc1ccc(CNc2ccc(CNc3ncn[nH]3)cc2)cc1,63*,0.2,77*,-24,3,0.4
O=C(c1cc(-c2ccccn2)nc2ccc(Br)cc12)N1CCc2ccccc2C1,89*,0.1,87*,3,-8,0.1
COc1ccccc1NC(=O)c1nnn(CC(=O)Nc2cccc(SC)c2)c1N,-53,1,2,2,-11,1.5
O=C(CSCC(=O)Nc1ccc2ccccc2c1)NCc1ccccc1,-2,0.8,19,-10,-7,1
CC(C)(C)C1(c2ccccc2)NC(=O)N(CC(=O)N2CCOCC2)C1=O (centres undefined),-24,1.2,-16,-2,-11,1.2
SMILES,CYP2C9 inhib,CYP2C19 activ,CYP2C19 inh,PLK1 PBD inh,PLK1 inh,CYP2C9 activ
O=C(c1cnn2c(C(F)(F)F)cc(-c3cccs3)nc12)N1CCN(C(c2ccccc2)c2ccccc2)CC1,/,/,/,-9,-4,/
COc1ccc(-c2cc3ccc(OCc4nn[nH]n4)cc3oc2=O)cc1OC,59*,0.7,32,-5,4,0.4
COc1cc(SC)ccc1C(=O)Nc1ccc2c(c1)OCCO2,58*,0.1,91*,19,10,0.4
Brc1cccc(-c2nnc3sc(CN4CCCCC4)cn23)c1,50*,0.6,37,25,10,0.5
O=C(c1ccco1)N1CCCSC1=Nc1ccccc1,18,0.8,18,-22,10,0.8
COc1cc(C)c(S(=O)(=O)n2ccc(C)n2)cc1C,-65,0.2,83*,2,-14,1.6
Cc1cc(-c2ccccc2)nc(N2CCC(C(=O)NCc3ccccc3Cl)CC2)n1,/,/,/,2,-23,/
CCOC(=O)c1cnc2ccc(C)cc2c1Nc1ccc(N2CCOCC2)cc1,81*,0.2,78*,-13,-12,0.2
CC(C)(C)C(=O)Nc1ccccc1C(=O)Nc1cc(Cl)ccc1Cl,61*,0.7,29,-9,-12,0.4
Cc1ccc(NC(=O)Cn2nnc(C(=O)Nc3ccc(C)c(C)c3)c2N)cc1,-58,0.9,6,-7,-10,1.6
COc1ccccc1NC(=O)Cc1noc(CN(C)Cc2cccs2)n1,34,0.2,78*,-9,-11,0.7
COc1ccc(N(C(=O)c2ccn[nH]2)C(C(=O)NC(C)(C)C)c2ccc(F)cc2)cc1 (centres undefined),3,1,4,11,-9,1
O=C(CN1CCN(Cc2cccc(Cl)c2)C1=O)NCc1ccccn1,-12,1.2,-20,5,-9,1.1
NC(=O)COc1ccc(NC(=O)OCc2ccccc2)cc1,7,0.8,19,0,-9,0.9
CCn1c(COc2ccccc2C)nnc1SCC(=O)O,-21,0.8,18,17,-4,1.2
O=C(c1ccc(Br)o1)N(Cc1ccccc1)c1ccccn1,22,0.3,72*,-8,-20,0.8
C=CCN(CC(=O)Nc1c(C)cccc1CC)C(=O)SCCC,12,0.4,65*,8,-7,0.9
Cn1c(SCCCC(=O)c2ccccc2)nnc1-c1ccncc1,54*,0.3,68*,-23,-7,0.5
Cc1cccc(C(=O)N/N=C/c2ccc(OC3CSC3)cc2)c1,1,1.1,-6,33,-9,1
COc1ccc(Cl)cc1S(=O)(=O)n1ccnc1C(C)C,21,0.3,74*,0,-18,0.8
Cc1ccc2c(c1)c1c3n2CCN(C(=O)CN2CCN(C)CC2)C3CCC1 (centres undefined),14,0.8,15,/,/,0.9
